Assays:
Experiment in all cases: log2 ratio of Biotin-Ahx-Ub-VS probe labelling (fragment/DMSO); higher = less target engagement (more negative = stronger competition), active = hit call of the paper (q ≤ 0.05, log2 ratio ≤ -1)
Conditions in all cases: compound concentration: 200 uM; treatment time: 3 h
USP19 = molecular target: T1, USP19 (UniProt O94966)
T1 sequence (whole entry): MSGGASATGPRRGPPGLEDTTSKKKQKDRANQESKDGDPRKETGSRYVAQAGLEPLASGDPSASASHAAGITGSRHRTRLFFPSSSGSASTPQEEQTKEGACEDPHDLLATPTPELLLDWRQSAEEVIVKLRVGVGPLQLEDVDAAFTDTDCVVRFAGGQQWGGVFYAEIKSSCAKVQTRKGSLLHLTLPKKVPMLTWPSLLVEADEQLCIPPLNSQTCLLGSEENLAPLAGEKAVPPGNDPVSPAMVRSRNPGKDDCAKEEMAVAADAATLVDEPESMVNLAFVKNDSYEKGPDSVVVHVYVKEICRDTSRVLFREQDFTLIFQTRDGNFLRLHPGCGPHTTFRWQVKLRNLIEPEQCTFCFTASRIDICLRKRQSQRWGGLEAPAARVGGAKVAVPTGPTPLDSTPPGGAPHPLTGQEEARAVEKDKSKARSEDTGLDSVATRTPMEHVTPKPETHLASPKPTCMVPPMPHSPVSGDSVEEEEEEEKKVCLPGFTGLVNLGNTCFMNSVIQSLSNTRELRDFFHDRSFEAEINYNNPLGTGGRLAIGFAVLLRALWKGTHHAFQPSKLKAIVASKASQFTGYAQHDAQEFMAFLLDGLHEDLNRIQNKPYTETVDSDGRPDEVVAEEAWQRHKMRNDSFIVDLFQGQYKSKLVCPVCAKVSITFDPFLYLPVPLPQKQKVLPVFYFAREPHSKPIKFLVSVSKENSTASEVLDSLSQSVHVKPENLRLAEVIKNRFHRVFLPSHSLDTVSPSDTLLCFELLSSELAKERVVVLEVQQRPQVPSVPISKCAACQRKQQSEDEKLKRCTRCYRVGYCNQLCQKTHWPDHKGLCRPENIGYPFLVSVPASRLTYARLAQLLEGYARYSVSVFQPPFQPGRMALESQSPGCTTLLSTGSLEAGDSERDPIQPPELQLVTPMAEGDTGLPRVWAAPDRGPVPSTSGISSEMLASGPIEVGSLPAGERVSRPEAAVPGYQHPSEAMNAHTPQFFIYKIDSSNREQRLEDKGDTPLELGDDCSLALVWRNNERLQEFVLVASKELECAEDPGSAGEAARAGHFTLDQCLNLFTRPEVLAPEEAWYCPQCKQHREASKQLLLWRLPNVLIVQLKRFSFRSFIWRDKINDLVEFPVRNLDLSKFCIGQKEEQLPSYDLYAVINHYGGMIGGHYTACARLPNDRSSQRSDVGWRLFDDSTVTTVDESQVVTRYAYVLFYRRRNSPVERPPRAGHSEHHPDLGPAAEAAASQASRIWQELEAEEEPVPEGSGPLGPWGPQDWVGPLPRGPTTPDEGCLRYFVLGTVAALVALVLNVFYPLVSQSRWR
Summary of the method: (§1)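 HEK293T lysate, 495 µg per sample in Tris/CHAPS/IGEPAL buffer with protease inhibitors, was treated in triplicate with fragment at 200 µM or vehicle for 3 h and then with Biotin-Ahx-Ub-VS at 0.5 µM final for 1 h. Labelled DUBs were NeutrAvidin-enriched, digested with LysC and trypsin, and run by diaPASEF LC-MS/MS. Spectronaut label-free quantities were global-median-normalised, and values are average log2 fragment/vehicle ratios by unpaired t-test on proteins with ≥2 unique peptides.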

USP22 = molecular target: T2, USP22 (UniProt Q9UPT9)
T2 sequence (whole entry): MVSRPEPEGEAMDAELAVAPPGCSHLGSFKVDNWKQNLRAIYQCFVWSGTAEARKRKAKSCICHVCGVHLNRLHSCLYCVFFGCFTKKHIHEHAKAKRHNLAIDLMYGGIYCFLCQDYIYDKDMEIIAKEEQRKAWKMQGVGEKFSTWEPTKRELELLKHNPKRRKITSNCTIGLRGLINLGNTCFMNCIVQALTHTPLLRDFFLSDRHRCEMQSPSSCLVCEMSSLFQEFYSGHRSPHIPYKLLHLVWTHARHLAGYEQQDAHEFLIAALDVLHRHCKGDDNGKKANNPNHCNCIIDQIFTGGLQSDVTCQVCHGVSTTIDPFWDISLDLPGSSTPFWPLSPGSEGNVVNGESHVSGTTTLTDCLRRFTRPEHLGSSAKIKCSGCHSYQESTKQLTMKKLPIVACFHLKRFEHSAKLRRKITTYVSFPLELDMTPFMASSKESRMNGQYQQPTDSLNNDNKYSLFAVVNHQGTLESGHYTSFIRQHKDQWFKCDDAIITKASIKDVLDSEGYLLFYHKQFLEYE
Summary of the method: as §1

USP24 = USP24 (UniProt Q9UPU5)
Chain of USP24 (Q9UPU5 whole entry): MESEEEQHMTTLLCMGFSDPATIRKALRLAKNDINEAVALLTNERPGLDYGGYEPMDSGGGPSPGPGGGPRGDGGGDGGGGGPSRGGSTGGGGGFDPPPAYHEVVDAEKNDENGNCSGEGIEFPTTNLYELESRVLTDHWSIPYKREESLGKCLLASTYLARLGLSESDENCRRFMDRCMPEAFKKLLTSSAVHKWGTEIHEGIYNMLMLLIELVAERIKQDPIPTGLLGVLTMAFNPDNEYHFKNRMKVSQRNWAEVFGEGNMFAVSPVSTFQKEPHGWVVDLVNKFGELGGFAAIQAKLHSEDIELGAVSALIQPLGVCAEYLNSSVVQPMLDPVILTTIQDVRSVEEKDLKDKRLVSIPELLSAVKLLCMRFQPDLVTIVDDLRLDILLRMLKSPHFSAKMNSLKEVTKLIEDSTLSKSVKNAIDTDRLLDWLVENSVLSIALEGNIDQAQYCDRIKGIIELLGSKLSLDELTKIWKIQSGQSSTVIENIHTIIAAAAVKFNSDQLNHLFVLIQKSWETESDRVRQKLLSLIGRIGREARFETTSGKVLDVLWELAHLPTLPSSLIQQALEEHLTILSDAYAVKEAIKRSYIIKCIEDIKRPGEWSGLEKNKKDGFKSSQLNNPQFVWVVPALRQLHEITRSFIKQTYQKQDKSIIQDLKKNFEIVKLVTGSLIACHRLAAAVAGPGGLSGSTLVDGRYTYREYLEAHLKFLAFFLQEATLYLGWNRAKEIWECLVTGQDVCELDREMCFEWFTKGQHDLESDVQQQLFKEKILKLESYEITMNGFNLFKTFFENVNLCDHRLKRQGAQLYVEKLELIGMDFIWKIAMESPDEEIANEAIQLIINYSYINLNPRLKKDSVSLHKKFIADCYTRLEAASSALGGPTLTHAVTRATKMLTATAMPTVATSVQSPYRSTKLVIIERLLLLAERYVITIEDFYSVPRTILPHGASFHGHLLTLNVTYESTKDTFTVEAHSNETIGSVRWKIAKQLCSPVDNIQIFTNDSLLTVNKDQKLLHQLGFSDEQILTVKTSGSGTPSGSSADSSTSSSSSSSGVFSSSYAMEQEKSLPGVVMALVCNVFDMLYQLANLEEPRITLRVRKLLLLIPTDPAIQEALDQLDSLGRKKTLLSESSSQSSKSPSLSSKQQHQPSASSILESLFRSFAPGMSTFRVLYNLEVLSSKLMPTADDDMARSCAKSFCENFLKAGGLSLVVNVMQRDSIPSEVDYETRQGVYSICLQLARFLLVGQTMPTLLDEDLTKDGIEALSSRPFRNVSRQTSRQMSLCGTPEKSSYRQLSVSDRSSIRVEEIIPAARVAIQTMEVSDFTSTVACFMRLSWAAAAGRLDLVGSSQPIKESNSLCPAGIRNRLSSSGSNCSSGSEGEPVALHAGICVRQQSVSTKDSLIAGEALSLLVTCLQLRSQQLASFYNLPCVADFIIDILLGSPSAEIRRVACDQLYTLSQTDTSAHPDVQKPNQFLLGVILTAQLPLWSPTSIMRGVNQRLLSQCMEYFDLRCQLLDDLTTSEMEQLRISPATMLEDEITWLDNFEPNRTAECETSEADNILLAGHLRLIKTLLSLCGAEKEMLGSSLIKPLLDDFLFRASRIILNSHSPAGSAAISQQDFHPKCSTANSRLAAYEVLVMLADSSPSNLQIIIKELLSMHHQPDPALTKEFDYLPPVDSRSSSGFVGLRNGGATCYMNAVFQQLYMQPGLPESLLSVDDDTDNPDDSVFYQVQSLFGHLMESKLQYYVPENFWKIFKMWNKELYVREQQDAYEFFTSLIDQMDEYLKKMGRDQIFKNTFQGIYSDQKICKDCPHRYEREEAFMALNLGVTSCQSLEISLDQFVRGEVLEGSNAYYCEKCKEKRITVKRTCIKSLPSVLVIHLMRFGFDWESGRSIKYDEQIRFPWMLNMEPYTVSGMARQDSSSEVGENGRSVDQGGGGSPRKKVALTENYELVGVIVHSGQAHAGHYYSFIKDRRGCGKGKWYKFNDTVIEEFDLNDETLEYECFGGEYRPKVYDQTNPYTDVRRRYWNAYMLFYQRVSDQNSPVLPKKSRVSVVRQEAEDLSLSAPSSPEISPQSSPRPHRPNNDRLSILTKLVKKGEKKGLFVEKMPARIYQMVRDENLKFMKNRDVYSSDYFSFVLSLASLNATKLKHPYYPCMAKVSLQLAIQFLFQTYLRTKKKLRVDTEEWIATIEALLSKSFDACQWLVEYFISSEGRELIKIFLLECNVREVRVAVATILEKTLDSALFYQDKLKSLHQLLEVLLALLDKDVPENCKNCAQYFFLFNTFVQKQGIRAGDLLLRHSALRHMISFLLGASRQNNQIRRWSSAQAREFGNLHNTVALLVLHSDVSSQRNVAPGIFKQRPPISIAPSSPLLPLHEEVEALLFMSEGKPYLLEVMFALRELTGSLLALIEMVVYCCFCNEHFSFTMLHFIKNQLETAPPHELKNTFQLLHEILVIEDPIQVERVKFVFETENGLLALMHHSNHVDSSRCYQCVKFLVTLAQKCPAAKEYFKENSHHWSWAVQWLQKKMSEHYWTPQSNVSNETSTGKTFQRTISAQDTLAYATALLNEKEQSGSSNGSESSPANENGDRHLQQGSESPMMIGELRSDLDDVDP
Summary of the method: as §1

USP25 = molecular target: T3, USP25 (UniProt Q9UHP3)
T3 sequence (whole entry): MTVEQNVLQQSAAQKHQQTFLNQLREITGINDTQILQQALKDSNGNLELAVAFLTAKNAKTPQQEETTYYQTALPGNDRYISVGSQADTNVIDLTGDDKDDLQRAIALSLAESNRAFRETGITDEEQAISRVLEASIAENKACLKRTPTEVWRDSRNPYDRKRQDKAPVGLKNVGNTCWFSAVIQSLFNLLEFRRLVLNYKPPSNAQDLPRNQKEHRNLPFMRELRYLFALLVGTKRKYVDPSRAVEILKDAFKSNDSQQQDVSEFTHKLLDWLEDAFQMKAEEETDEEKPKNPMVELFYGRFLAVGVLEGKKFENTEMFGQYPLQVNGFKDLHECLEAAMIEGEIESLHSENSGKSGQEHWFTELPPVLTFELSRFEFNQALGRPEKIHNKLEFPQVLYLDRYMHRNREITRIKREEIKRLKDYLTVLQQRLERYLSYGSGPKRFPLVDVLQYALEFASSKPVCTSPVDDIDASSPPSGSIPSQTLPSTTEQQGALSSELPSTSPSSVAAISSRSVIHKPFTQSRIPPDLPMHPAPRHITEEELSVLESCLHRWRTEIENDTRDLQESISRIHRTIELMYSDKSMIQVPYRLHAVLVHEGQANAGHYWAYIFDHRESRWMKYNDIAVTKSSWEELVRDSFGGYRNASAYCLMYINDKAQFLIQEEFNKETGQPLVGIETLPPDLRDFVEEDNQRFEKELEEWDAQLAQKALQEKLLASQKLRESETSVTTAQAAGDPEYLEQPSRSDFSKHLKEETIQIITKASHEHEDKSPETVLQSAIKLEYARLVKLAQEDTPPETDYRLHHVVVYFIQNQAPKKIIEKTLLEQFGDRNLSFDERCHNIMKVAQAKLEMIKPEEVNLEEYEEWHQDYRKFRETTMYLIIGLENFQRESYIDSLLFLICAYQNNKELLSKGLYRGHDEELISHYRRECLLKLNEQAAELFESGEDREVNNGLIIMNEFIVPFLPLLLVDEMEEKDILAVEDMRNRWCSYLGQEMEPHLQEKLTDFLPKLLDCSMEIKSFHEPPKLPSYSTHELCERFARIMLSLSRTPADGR
Summary of the method: as §1

USP28 = molecular target: T4, USP28 (UniProt Q96RU2)
T4 sequence (whole entry): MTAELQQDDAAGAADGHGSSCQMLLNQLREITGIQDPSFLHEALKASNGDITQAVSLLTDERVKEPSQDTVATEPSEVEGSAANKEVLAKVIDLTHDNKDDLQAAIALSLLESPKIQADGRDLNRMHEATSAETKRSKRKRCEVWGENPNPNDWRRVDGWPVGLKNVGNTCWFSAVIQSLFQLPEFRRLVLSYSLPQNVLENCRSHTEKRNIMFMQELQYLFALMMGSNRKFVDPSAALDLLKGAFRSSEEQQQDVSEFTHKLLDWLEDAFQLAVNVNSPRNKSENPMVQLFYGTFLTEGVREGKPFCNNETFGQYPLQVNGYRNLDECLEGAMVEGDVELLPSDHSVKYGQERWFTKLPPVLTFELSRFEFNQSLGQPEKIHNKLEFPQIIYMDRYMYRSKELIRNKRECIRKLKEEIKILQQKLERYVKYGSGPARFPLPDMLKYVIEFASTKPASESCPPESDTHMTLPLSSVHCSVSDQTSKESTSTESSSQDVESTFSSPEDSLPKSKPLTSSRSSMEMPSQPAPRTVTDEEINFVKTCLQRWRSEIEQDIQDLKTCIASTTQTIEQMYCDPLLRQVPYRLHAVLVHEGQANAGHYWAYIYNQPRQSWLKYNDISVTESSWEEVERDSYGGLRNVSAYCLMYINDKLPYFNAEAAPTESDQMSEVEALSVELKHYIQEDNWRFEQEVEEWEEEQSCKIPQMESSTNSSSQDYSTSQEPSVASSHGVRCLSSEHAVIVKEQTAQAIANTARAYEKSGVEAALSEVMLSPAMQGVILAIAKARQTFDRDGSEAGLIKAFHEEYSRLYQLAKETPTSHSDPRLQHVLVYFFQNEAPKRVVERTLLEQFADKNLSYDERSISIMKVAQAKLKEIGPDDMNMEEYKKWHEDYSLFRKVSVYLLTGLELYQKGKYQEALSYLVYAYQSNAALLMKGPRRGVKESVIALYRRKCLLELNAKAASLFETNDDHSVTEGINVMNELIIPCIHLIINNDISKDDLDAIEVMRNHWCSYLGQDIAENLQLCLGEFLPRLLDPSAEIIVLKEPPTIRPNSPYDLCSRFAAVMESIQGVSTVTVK
Summary of the method: as §1

Measured: log2 ratio of Biotin-Ahx-Ub-VS probe labelling

Cc1nc(CN2CCCN(C(=O)CCl)CC2)no1.Cl
inactive: USP19 0.0547 | USP22 0.125 | USP24 0.252 | USP25 0.233 | USP28 -0.00501
